Inconclusive results are not listed. Calls of active or inactive are those of the source. Unless noted, calls come from the whole dose curve.
How the values were obtained:
[1] = Nuclear factor erythroid 2-related factor 2/antioxidant responsive element (Nrf2/ARE) small molecule agonists: qHTS cell viability counter screen in human keratinocytes (AID 1919968; active = well fitted curve in the direction sought with a large enough effect in the repeat runs; an effect the other way counts as inactive or inconclusive; note: nearly all actives have a fitted effect of over 55% in size)
Outline: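 Cells of the KeratinoSens line were plated at 1,500 per well and left for 5 h before compound transfer from DMSO stocks. After a 23 h incubation (37 C, 5% CO2), CellTiter-Fluor was added. Signal was taken as fluorescence intensity 1 h later.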

[2] = Nuclear factor erythroid 2-related factor 2/antioxidant responsive element (Nrf2/ARE) small molecule agonists: luciferase reporter gene qHTS assay in human keratinocytes (AID 1919969); note: nearly all actives have a fitted effect of over 35% in size
[3] = molecular target: Gonadotropin-releasing hormone receptor (Homo sapiens) (UniProt P30968); assay: Human gonadotropin-releasing hormone receptor (GnRHR) small molecule agonists, calcium flux assay in GnRHR-HEK293 cells (AID 1920063); note: nearly all actives have a fitted effect of over 35% in size
Outline: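 Compounds dissolved in DMSO are pin-transferred onto dye-loaded GnRHR-HEK293 cells, which were seeded 18 h before at 37 C/5% CO2. Calcium signal is read as fluorescence intensity at 1 s intervals for 3 min.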

[4] = molecular target: KiSS-1 receptor (Homo sapiens) (UniProt Q969F8); assay: Human kisspeptin (KISS1R) small molecule agonists, calcium flux assay in KISS1R-HEK293 cells (AID 1920064; active = well fitted curve in the direction sought with a large enough effect in the repeat runs; an effect the other way counts as inactive or inconclusive)
Outline: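 Cell line: HEK293, stable human KISS1R. Dye loading 1 h at 37 C after 18 h culture. Read: kinetic fluorescence, 480/540 nm, 3 min at 1 s intervals.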

[5] = G protein-coupled receptor (GPCR) small molecule agonists, calcium flux assay: HEK293 wild type cell line counter screen (AID 1920065)
Outline: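 Tox21 10K compounds, 15 concentrations each in triplicate, pin-transferred in DMSO onto dye-loaded cells; kinetic read at 480/540 nm for 3 min, 1 s intervals.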

[6] = p53 small molecule agonists, cell-based qHTS assay with human liver microsomes (AID 1963577)
Outline: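 p53RE-bla reporter cells were pre-incubated 5 h at 37 C, then treated with compounds plus human liver microsomes (0.5 mg/mL final) and NADPH (0.5 mg/mL final) for 16 h at 37 C. Beta-lactamase activity was read by LiveBLAzer fluorescence after 2 h at room temperature.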

[7] = p53 small molecule agonists, cell-based qHTS assay with rat liver microsomes (AID 1963578)
Outline: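 p53RE-bla cells were exposed to compounds together with rat liver microsomes (0.5 mg/mL final) and NADPH (0.5 mg/mL final) for 16 h at 37 C, then read by LiveBLAzer beta-lactamase fluorescence after 2 h at room temperature.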

[8] = p53 small molecule agonists, cell-based qHTS assay with human liver microsomes: qHTS cell viability counter screen (AID 1963579); note: nearly all actives have a fitted effect of over 45% in size
Outline: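 p53RE-bla cells (4,000/well) were pre-incubated 5 h at 37 C, then given compounds in DMSO plus human liver microsomes (0.5 mg/mL final) and NADPH (0.5 mg/mL final) for 16 h at 37 C. Viability was read by CellTiter-Glo luminescence.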

[9] = p53 small molecule agonists, cell-based qHTS assay with rat liver microsomes: qHTS cell viability counter screen (AID 1963580); note: nearly all actives have a fitted effect of over 45% in size
Outline: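 Luminescent ATP readout (CellTiter-Glo, 30 min at room temperature) reports viability of p53RE-bla HCT-116 cells after 16 h at 37 C with test compounds under metabolic activation by rat liver microsomes and NADPH at 0.5 mg/mL final each.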

[10] = p53 small molecule agonists, cell-based qHTS assay: qHTS cell viability counter screen (AID 1963581); note: nearly all actives have a fitted effect of over 45% in size
Outline: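 ATP content measured by luminescence in HCT-116 p53RE-bla cells treated 16 h at 37 C, same wells as the reporter screen.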

[11] = molecular target: Beta-2 adrenergic receptor (Homo sapiens) (UniProt P07550); assay: Adrenergic beta2 receptor (ADRB2) small molecule antagonists, cell-based qHTS assay (AID 1963592); note: series mostly up to about 92 µM; nearly all actives have a fitted effect of over 50% in size
Outline: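 Assay format: CHO-ADRB2 cells, 18-20hr seeding at 37C/5% CO2, then compound plus 1nM isoproterenol agonist mix for 0.5hr RT. Homogeneous time-resolved fluorescence cAMP detection after 1hr, expressed as 665/615 nm ratio.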

[12] = molecular target: D(2) dopamine receptor (Homo sapiens) (UniProt P14416); assay: Dopamine D2 receptor (DRD2) small molecule agonists, cell-based qHTS assay (AID 1963594); note: nearly all actives have a fitted effect of over 35% in size
Outline: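 HEK293 cells stably expressing DRD2 were cultured 24 h at 37 C, then given Ro20-1724 (0.1 mM final) and compounds for 10 min at room temperature. NKH477 (200nM) was then added for 30 min. cAMP was read by HTRF.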

[13] = molecular target: D(2) dopamine receptor (Homo sapiens) (UniProt P14416); assay: Dopamine D2 receptor (DRD2) small molecule antagonists, cell-based qHTS assay (AID 1963595; active = well fitted inhibition curve with a large enough effect in the signal ratio in the repeat runs, with a control signal flat; the % refers to the signal ratio)
Outline: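 Cells were plated and grown for 24 h at 37 °C. Ro20-1724 (0.1 mM final) went in first, then compound for 10 min. NKH477 (200 nM) with quinpirole (12 nM) followed for 30 min at RT, then HTRF detection reagents for 1 h.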

[14] = molecular target: 5-hydroxytryptamine receptor 2A (Homo sapiens) (UniProt P28223); assay: 5-hydroxytryptamine receptor 2A (HTR2A) small molecule antagonists, cell-based qHTS assay (AID 1963586); note: nearly all actives have a fitted effect of over 45% in size
Outline: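 CHO cells stably expressing human HTR2A were plated for 18 h at 37 C, then loaded with calcium dye for 1 h. Compounds were preincubated 5 min at room temperature before DOI (4 nM solution) was added. Kinetic fluorescence was read for 3 min.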

[15] = molecular target: 5-hydroxytryptamine receptor 2A (Homo sapiens) (UniProt P28223); assay: 5-hydroxytryptamine receptor 2A (HTR2A) small molecule agonists, cell-based qHTS assay (AID 1963587); note: nearly all actives have a fitted effect of over 30% in size
Outline: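 HTR2A-CHO cells, plated 18 h at 37 C/5% CO2, dye-loaded 1 h at 37 C; compounds in DMSO added by pin tool (agonist mode). Intracellular calcium flux read as kinetic fluorescence on FDSS over 2 min at 1 s intervals.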

[16] = molecular target: Muscarinic acetylcholine receptor M1 (Homo sapiens) (UniProt P11229); assay: Cholinergic receptor muscarinic 1 (CHRM1) small molecule antagonists, cell-based qHTS assay (AID 1963588); note: nearly all actives have a fitted effect of over 40% in size
Outline: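 Compounds were tested at 15 concentrations in three independent runs. Dye-loaded CHRM1-CHO cells were exposed 5 min at room temperature before stimulation by acetylcholine added at 50nM. Intracellular calcium was read kinetically on FDSS for 3 min.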

[17] = molecular target: Muscarinic acetylcholine receptor M1 (Homo sapiens) (UniProt P11229); assay: Cholinergic receptor muscarinic 1 (CHRM1) small molecule agonists, cell-based qHTS assay (AID 1963589); note: nearly all actives have a fitted effect of over 35% in size
Outline: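 Homogeneous fluorescence calcium flux, agonist mode. Human M1-expressing CHO cells; compound dosed at 15 concentrations, three independent runs; signal sampled every 1 sec.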

[18] = cAMP Responsive Elements (CRE) small molecule agonists, cell-based qHTS assay (AID 1963590)
Outline: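 HEK 293T cells stably bearing CRE-bla were plated at 2,000 cells per well and rested 18 h. Compounds, positive controls or DMSO were added for 3 h at 37 C. LiveBLAzer B/G substrate was then loaded for 2 h at room temperature.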

[19] = cAMP Responsive Elements (CRE) small molecule antagonists, cell-based qHTS assay (AID 1963591; active = well fitted inhibition curve with a large enough effect in the signal ratio in the repeat runs, not every such curve was filed as active; the % refers to the signal ratio)
Outline: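 First, CRE-bla HEK293T cells settled 18 h at 37 C. Next, compound and 0.25 uM final NKH477 were applied for 3 h. Last, LiveBLAzer B/G substrate was loaded for 2 h at room temperature.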

[20] = molecular target: Beta-2 adrenergic receptor (Homo sapiens) (UniProt P07550); assay: Adrenergic beta2 receptor (ADRB2) small molecule agonists, cell-based qHTS assay (AID 1963593);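 note: CHO cells stably overexpressing human ADRB2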
Outline: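 CHO cells stably over-expressing ADRB2 were plated overnight at 37C, then dosed with compounds plus a stimulation mix containing 100uM IBMX and 25uM Ro-20-1724 for 0.5hr at room temperature. cAMP was measured by HTRF competition, 1hr.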
% is set by controls: 0 for no effect and ±100 for the full control effect.

Sequence of KiSS-1 receptor (Homo sapiens) (Q969F8 whole entry, looked up): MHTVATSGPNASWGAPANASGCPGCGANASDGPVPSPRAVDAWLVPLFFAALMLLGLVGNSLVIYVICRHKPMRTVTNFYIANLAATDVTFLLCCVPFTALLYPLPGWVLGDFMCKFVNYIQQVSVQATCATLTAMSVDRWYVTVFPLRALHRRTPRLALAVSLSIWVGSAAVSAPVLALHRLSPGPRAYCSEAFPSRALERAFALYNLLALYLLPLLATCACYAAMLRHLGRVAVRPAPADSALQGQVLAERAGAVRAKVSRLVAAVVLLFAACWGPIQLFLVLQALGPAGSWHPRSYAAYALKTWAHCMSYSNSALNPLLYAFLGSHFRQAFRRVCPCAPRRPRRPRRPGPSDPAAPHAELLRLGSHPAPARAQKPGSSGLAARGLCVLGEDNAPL
Sequence of Gonadotropin-releasing hormone receptor (Homo sapiens) (P30968 whole entry, looked up): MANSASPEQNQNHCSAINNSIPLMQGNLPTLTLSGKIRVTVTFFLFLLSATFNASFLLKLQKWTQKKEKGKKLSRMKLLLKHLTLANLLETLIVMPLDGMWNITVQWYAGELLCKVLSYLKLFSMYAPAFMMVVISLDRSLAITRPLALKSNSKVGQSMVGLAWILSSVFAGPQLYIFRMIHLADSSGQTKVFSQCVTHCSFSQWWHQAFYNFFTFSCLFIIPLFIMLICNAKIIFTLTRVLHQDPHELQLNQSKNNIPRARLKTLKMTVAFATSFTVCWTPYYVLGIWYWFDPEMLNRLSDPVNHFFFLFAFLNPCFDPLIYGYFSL
Sequence of D(2) dopamine receptor (Homo sapiens) (P14416 whole entry, looked up): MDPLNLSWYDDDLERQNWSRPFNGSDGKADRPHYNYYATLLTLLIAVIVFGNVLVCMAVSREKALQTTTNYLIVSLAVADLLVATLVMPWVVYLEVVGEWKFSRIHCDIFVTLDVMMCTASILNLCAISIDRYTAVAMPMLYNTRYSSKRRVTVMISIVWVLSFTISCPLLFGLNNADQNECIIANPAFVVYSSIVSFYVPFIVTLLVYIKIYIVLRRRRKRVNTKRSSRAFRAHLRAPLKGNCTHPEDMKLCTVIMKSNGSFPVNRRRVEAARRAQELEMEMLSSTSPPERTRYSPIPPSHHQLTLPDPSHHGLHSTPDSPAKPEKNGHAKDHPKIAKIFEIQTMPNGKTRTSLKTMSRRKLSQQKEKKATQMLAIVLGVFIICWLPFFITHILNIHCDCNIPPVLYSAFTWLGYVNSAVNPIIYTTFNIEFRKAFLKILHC
Sequence of Muscarinic acetylcholine receptor M1 (Homo sapiens) (P11229 whole entry, looked up): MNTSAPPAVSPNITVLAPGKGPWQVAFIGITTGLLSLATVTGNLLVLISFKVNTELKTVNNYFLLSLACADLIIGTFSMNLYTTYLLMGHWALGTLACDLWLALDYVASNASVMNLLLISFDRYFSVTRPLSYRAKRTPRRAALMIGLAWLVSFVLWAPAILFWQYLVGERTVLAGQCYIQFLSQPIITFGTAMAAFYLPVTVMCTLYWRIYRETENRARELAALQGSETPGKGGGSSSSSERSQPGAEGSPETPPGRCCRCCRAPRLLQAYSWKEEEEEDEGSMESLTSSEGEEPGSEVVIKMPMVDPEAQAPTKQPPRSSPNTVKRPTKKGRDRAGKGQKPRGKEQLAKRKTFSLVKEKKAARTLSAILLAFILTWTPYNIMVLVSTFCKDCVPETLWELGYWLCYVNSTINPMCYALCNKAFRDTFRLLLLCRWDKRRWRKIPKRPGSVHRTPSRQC
Sequence of 5-hydroxytryptamine receptor 2A (Homo sapiens) (P28223 whole entry, looked up): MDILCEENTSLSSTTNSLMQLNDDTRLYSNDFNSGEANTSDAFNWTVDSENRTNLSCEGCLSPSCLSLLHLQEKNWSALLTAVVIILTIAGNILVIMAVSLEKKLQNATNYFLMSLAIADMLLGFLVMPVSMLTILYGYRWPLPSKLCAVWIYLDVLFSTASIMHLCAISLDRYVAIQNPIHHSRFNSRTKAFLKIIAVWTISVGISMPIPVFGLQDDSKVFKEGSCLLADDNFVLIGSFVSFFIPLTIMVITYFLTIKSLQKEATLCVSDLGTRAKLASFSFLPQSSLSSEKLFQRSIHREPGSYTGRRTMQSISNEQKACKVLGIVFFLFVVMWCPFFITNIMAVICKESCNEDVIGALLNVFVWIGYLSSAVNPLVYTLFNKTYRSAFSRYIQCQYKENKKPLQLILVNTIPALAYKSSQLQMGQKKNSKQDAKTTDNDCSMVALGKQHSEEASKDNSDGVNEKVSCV
Sequence of Beta-2 adrenergic receptor (Homo sapiens) (P07550 whole entry, looked up): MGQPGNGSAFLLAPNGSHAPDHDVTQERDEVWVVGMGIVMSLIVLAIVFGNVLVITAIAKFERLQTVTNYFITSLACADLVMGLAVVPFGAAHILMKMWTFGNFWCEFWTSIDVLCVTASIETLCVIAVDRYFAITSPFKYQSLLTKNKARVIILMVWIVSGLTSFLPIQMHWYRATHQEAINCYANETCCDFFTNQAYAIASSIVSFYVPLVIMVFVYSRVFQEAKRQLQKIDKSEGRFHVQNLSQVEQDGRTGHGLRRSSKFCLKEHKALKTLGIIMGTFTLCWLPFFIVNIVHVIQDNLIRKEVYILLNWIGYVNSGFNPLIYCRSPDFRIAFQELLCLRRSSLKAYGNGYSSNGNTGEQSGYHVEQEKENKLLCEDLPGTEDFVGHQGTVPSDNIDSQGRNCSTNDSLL

O=C(c1ccccc1)c1ccc2n1CCC2C(=O)O (centres undefined)
inactive: Potency [1] | Potency [2] | Potency [3] | outcome [4] | outcome [5] | Potency [6] | Potency [7] | Potency [8] | Potency [9] | Potency [10] | Potency [11] | Potency [12] | Potency [13]

NC(=O)c1ccncc1
inactive: Potency [1] | Potency [2] | Potency [3] | outcome [4] | outcome [5] | Potency [6] | Potency [7] | Potency [8] | Potency [9] | Potency [14] | Potency [15] | Potency [16] | Potency [17] | Potency [18] | Potency [19] | Potency [11] | Potency [12] | Potency [13]

CCCCCCCCCCCC(=O)N(CC)CC
inactive: Potency [1] | Potency [2] | Potency [3] | outcome [4] | outcome [5] | Potency [6] | Potency [7] | Potency [8] | Potency [9] | Potency [14] | Potency [15] | Potency [16] | Potency [17] | Potency [18] | Potency [11] | Potency [13]

CCCCCCCCN1CCCC1=O
inactive: Potency [1] | Potency [2] | Potency [3] | outcome [4] | outcome [5] | Potency [6] | Potency [7] | Potency [8] | Potency [9] | Potency [14] | Potency [15] | Potency [16] | Potency [17] | Potency [18] | Potency [19] | Potency [11] | Potency [20] | Potency [12] | Potency [13]

Cc1cnc(NS(=O)(=O)c2ccc(N)cc2)nc1
inactive: Potency [1] | Potency [2] | Potency [3] | outcome [4] | outcome [5] | Potency [6] | Potency [7] | Potency [8] | Potency [9] | Potency [14] | Potency [15] | Potency [16] | Potency [17] | Potency [18] | Potency [19] | Potency [11] | Potency [13]

COC(=O)C(C)O (centres undefined)
inactive: Potency [1] | Potency [2] | Potency [3] | outcome [4] | outcome [5] | Potency [6] | Potency [7] | Potency [8] | Potency [9] | Potency [14] | Potency [16] | Potency [17] | Potency [18] | Potency [19] | Potency [11] | Potency [20] | Potency [12] | Potency [13]

O=C(O)c1cccc(Oc2ccccc2)c1
inactive: Potency [1] | Potency [2] | Potency [3] | outcome [4] | outcome [5] | Potency [6] | Potency [7] | Potency [8] | Potency [9] | Potency [14] | Potency [15] | Potency [16] | Potency [17] | Potency [11] | Potency [20] | Potency [12] | Potency [13]

O=C(O)C1CCC1
inactive: Potency [1] | Potency [2] | Potency [3] | outcome [4] | outcome [5] | Potency [6] | Potency [7] | Potency [8] | Potency [9] | Potency [15] | Potency [16] | Potency [17] | Potency [18] | Potency [19] | Potency [11] | Potency [20] | Potency [12] | Potency [13]

CCn1c2ccccc2c2cc([N+](=O)[O-])ccc21
inactive: Potency [1] | Potency [2] | Potency [3] | outcome [4] | outcome [5] | Potency [6] | Potency [7] | Potency [8] | Potency [9] | Potency [14] | Potency [15] | Potency [16] | Potency [17] | Potency [19] | Potency [11] | Potency [13]

O=c1[nH]c(=O)c2[nH]c(=O)[nH]c2[nH]1
inactive: activity change, negative = cytotoxicity [1] 13.3% [at 8.39 µM] | activity, positive = activation [2] 2.42% [at 8.39 µM] | activity change [3] -0.425% [at 5.22 µM, hits give high values] | activation [4] -0.365% [at 6.97 µM] | activation [5] 1.57% [at 5.23 µM] | activation [6] -6.75% [at 5.99 µM] | activation [7] 1.18% [at 5.99 µM] | activity change, negative = cytotoxicity [8] -5.03% [at 5.99 µM] | activity change, negative = cytotoxicity [9] -22.6% [at 5.99 µM] | activity, negative = inhibition [16] 3.65% [at 5.58 µM] | activation [17] -0.246% [at 6.97 µM] | activation [18] 1.51% [at 8.39 µM] | activity change, negative = inhibition [19] -5.1% [at 8.39 µM] | activity change, negative = inhibition [11] -4.56% [at 8.39 µM] | activation [20] 11.5% [at 8.39 µM] | activation [12] 0.309% [at 8.39 µM] | activity change, negative = inhibition [13] -2.53% [at 8.38 µM]

From PubChem BioAssay (Tox21)
